Measured values as given in publication PMC5540273 (PLoS ONE, 2017).
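Also: KINOMEscan kinase panel screen.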

Each molecule was assayed on WNK2. Settings: concentration: 1 μM, replicates: in singlicate; n = 1.
`Cn1cnc2c(N)ncnc21` [SKF-97623] was tested, and the “%Inh” value was 8%.
With `Cl.Cl.Cl.N#Cc1ccc(CCNc2nccc(-c3cccc(CN4CCNCC4)c3)n2)cc1` [GSK2137462] the “%Inh” value was 0%.
With `O=C1NC(=O)C(c2ccc(Cl)cc2)=C1Nc1ccc(O)cc1` [SB-340867] the “%Inh” value was 48%.
With `CC[C@@H]1CO[C@H](C(=O)Nc2ccccc2)CN1c1cc(-c2ccc3c(N)n[nH]c3c2)nc(NC)n1` [GSK2376236] the “%Inh” value was 10%.
In the case of `Cc1c(Cn2c3ccccc3n3c(=O)cc(N4CCOCC4)nc23)cccc1C(F)(F)F` [GSK2306394], the “%Inh” value is reported as 23%.
For `CSc1ccc(-c2nc3n(c2-c2ccncc2)CCC3)cc1` [SKF-105561], the “%Inh” value was 21%.
In the case of `Cc1ccc(-c2nc(Nc3ccncc3)c3ccccc3n2)s1` [GSK189015], the “%Inh” value is reported as 3%.
`Cc1ccc(NC(=O)Nc2ccc(Cl)cc2)cc1-c1ccc(C(=O)Nc2ccncc2)cc1` [GSK1398472] was tested, and the “%Inh” value was 0%.
For `CC(C)c1ccc(O)cc1Nc1ccnc2ccc(C(F)(F)F)cc12` [GW482059], the “%Inh” value was 0%.
For `CC(C)c1cc(-c2ccc3c(N)n[nH]c3c2)nc(N)n1` [GSK2250882], the “%Inh” value was 0%.
`Fc1ccc(-c2nc3n(c2-c2ccncc2)CCS3)cc1` [GI98581] was tested, and the “%Inh” value was 7%.
For `Cc1cccc2c(-c3ccncn3)c(-c3ccc(F)cc3)nn12` [GW515532], the “%Inh” value was 0%.
With `COc1cccc(NC(=O)Nc2ccc(C)c(-c3ccc(C(=O)Nc4ccncc4)cc3)c2)c1` [GSK1398474] the “%Inh” value was 0%.
`CNC(=O)c1ccc(C)c(-n2c(C)cc(OCc3ccc(F)cc3F)c(Br)c2=O)c1` was tested, and the “%Inh” value was 0%.
With `Cc1ccc(NC(=O)c2ccc(Cl)cc2)cc1-c1ccc(C(=O)Nc2ccncc2)cc1` [GSK1398467] the “%Inh” value was 0%.
In the case of `O=C(Nc1n[nH]c2nc(-c3cccs3)c(Br)cc12)C1CCCC1` [SB-743341], the “%Inh” value is reported as 5%.
In the case of `COc1ccc2cc(-c3nc(-c4ccccc4C(C)C)[nH]c3-c3ccncc3)ccc2c1` [SB-660566], the “%Inh” value is reported as 14%.
In the case of `COc1cc2ncnc(Nc3cccc(Br)c3)c2cc1OC.Cl` [GI230329], the “%Inh” value is reported as 0%.
In the case of `O=c1cc(N2CCOCC2)nc2n(Cc3cccc(Cl)c3Cl)c3ccccc3n12` [GSK2299009], the “%Inh” value is reported as 42%.
`CC(=O)c1c(C)c2cnc(Nc3ccn(C)n3)nc2n(C2CCCC2)c1=O` was tested, and the “%Inh” value was 0%.
With `CN1c2ccc(-c3ccc(C(N)=O)cc3)cc2-c2[nH]ncc2S1(=O)=O` the “%Inh” value was 0%.
`COc1ccc(Nc2nccc(NCCNC(=O)Nc3cc(C)ccc3C)n2)cc1` [GSK1379899] was tested, and the “%Inh” value was 10%.
For `Nc1cccc(-c2ccc3c(N)n[nH]c3c2)n1` [GSK2192730], the “%Inh” value was 0%.
`CNc1nc(-c2ccc3c(N)n[nH]c3c2)cc(N2C[C@@H](C(=O)Nc3ccccc3)CC[C@H]2C)n1` [GSK2298859] was tested, and the “%Inh” value was 0%.
For `Cc1ccc(NC(=O)Nc2ccccc2F)cc1-c1ccc(C(=O)Nc2ccncc2)cc1` [GSK1398477], the “%Inh” value was 0%.
For `c1ccc(-c2ccnc3[nH]ccc23)cc1` [SB-693578], the “%Inh” value was 11%.
For `O=C(Nc1n[nH]c2nc(-c3cccs3)c(Br)cc12)C1CC1` [SB-735297], the “%Inh” value was 0%.
`Cn1cncc1C(=O)NC1CCN(c2ccnc(Nc3ccc(F)cc3)n2)C1` (centres unmarked) [GSK1379717] was tested, and the “%Inh” value was 0%.
For `COc1ccc(Nc2nccc(N3CCC(NC(=O)C(C)c4ccc(Cl)cc4)CC3)n2)cc1` (centres unmarked) [GSK1379812], the “%Inh” value was 0%.
For `CCc1ccc(-c2ccc3c(c2)-c2n[nH]cc2S(=O)(=O)N3C)cc1`, the “%Inh” value was 2%.
`CS(=O)(=O)CCNCc1nc(-c2ccc3ncnc(Nc4ccc(OCc5ccccc5)c(Cl)c4)c3c2)cs1.Cl` [GW582764] was tested, and the “%Inh” value was 13%.
For `Cc1ccc(NC(=O)Nc2ccc(Cl)c(C(F)(F)F)c2)cc1-c1ccc(C(=O)Nc2ccncc2)cc1` [GSK1398470], the “%Inh” value was 8%.
For `Fc1ccc(-c2nn3cccc(F)c3c2-c2ccncc2)cc1` [GW475620], the “%Inh” value was 20%.
With `CNc1nc(-c2ccc3c(N)n[nH]c3c2)cc(N2C[C@@H](C(=O)NC3CCCCC3)OC[C@H]2C)n1` [GSK2375584] the “%Inh” value was 25%.
For `Cn1cncc1-c1cc2c(Nc3ccc(OCc4ccccc4)cc3)ncnc2cn1` [GW281179], the “%Inh” value was 7%.
`Fc1ccc(-c2nc[nH]c2-c2ccncc2)cc1` [SB-217360] was tested, and the “%Inh” value was 0%.
With `COc1cccc(C2=C(Nc3cc(Cl)c(O)c(Cl)c3)C(=O)NC2=O)c1` [SB-390767] the “%Inh” value was 0%.

The molecules below were run on WNK3. Settings: concentration: 1 μM, replicates: in singlicate; n = 1.
For `Cn1cnc2c(N)ncnc21` [SKF-97623], the “%Inh” value was 0%.
`Cl.Cl.Cl.N#Cc1ccc(CCNc2nccc(-c3cccc(CN4CCNCC4)c3)n2)cc1` [GSK2137462] was tested, and the “%Inh” value was 0%.
`O=C1NC(=O)C(c2ccc(Cl)cc2)=C1Nc1ccc(O)cc1` [SB-340867] was tested, and the “%Inh” value was 0%.
With `CC[C@@H]1CO[C@H](C(=O)Nc2ccccc2)CN1c1cc(-c2ccc3c(N)n[nH]c3c2)nc(NC)n1` [GSK2376236] the “%Inh” value was 5%.
For `Cc1c(Cn2c3ccccc3n3c(=O)cc(N4CCOCC4)nc23)cccc1C(F)(F)F` [GSK2306394], the “%Inh” value was 0%.
With `CSc1ccc(-c2nc3n(c2-c2ccncc2)CCC3)cc1` [SKF-105561] the “%Inh” value was 30%.
`Cc1ccc(-c2nc(Nc3ccncc3)c3ccccc3n2)s1` [GSK189015] was tested, and the “%Inh” value was 0%.
With `Cc1ccc(NC(=O)Nc2ccc(Cl)cc2)cc1-c1ccc(C(=O)Nc2ccncc2)cc1` [GSK1398472] the “%Inh” value was 13%.
`CC(C)c1ccc(O)cc1Nc1ccnc2ccc(C(F)(F)F)cc12` [GW482059] was tested, and the “%Inh” value was 0%.
In the case of `CC(C)c1cc(-c2ccc3c(N)n[nH]c3c2)nc(N)n1` [GSK2250882], the “%Inh” value is reported as 3%.
For `Fc1ccc(-c2nc3n(c2-c2ccncc2)CCS3)cc1` [GI98581], the “%Inh” value was 13%.
`Cc1cccc2c(-c3ccncn3)c(-c3ccc(F)cc3)nn12` [GW515532] was tested, and the “%Inh” value was 22%.
With `COc1cccc(NC(=O)Nc2ccc(C)c(-c3ccc(C(=O)Nc4ccncc4)cc3)c2)c1` [GSK1398474] the “%Inh” value was 28%.
With `CNC(=O)c1ccc(C)c(-n2c(C)cc(OCc3ccc(F)cc3F)c(Br)c2=O)c1` the “%Inh” value was 0%.
`Cc1ccc(NC(=O)c2ccc(Cl)cc2)cc1-c1ccc(C(=O)Nc2ccncc2)cc1` [GSK1398467] was tested, and the “%Inh” value was 31%.
`O=C(Nc1n[nH]c2nc(-c3cccs3)c(Br)cc12)C1CCCC1` [SB-743341] was tested, and the “%Inh” value was 0%.
`COc1ccc2cc(-c3nc(-c4ccccc4C(C)C)[nH]c3-c3ccncc3)ccc2c1` [SB-660566] was tested, and the “%Inh” value was 42%.
In the case of `COc1cc2ncnc(Nc3cccc(Br)c3)c2cc1OC.Cl` [GI230329], the “%Inh” value is reported as 41%.
With `O=c1cc(N2CCOCC2)nc2n(Cc3cccc(Cl)c3Cl)c3ccccc3n12` [GSK2299009] the “%Inh” value was 5%.
`CC(=O)c1c(C)c2cnc(Nc3ccn(C)n3)nc2n(C2CCCC2)c1=O` was tested, and the “%Inh” value was 0%.
With `CN1c2ccc(-c3ccc(C(N)=O)cc3)cc2-c2[nH]ncc2S1(=O)=O` the “%Inh” value was 4%.
For `COc1ccc(Nc2nccc(NCCNC(=O)Nc3cc(C)ccc3C)n2)cc1` [GSK1379899], the “%Inh” value was 0%.
With `Nc1cccc(-c2ccc3c(N)n[nH]c3c2)n1` [GSK2192730] the “%Inh” value was 0%.
In the case of `CNc1nc(-c2ccc3c(N)n[nH]c3c2)cc(N2C[C@@H](C(=O)Nc3ccccc3)CC[C@H]2C)n1` [GSK2298859], the “%Inh” value is reported as 33%.
In the case of `Cc1ccc(NC(=O)Nc2ccccc2F)cc1-c1ccc(C(=O)Nc2ccncc2)cc1` [GSK1398477], the “%Inh” value is reported as 0%.
With `c1ccc(-c2ccnc3[nH]ccc23)cc1` [SB-693578] the “%Inh” value was 48%.
For `O=C(Nc1n[nH]c2nc(-c3cccs3)c(Br)cc12)C1CC1` [SB-735297], the “%Inh” value was 0%.
For `Cn1cncc1C(=O)NC1CCN(c2ccnc(Nc3ccc(F)cc3)n2)C1` (centres unmarked) [GSK1379717], the “%Inh” value was 22%.
`COc1ccc(Nc2nccc(N3CCC(NC(=O)C(C)c4ccc(Cl)cc4)CC3)n2)cc1` (centres unmarked) [GSK1379812] was tested, and the “%Inh” value was 47%.
`CCc1ccc(-c2ccc3c(c2)-c2n[nH]cc2S(=O)(=O)N3C)cc1` was tested, and the “%Inh” value was 3%.
For `CS(=O)(=O)CCNCc1nc(-c2ccc3ncnc(Nc4ccc(OCc5ccccc5)c(Cl)c4)c3c2)cs1.Cl` [GW582764], the “%Inh” value was 45%.
In the case of `Cc1ccc(NC(=O)Nc2ccc(Cl)c(C(F)(F)F)c2)cc1-c1ccc(C(=O)Nc2ccncc2)cc1` [GSK1398470], the “%Inh” value is reported as 0%.
In the case of `Fc1ccc(-c2nn3cccc(F)c3c2-c2ccncc2)cc1` [GW475620], the “%Inh” value is reported as 5%.
With `CNc1nc(-c2ccc3c(N)n[nH]c3c2)cc(N2C[C@@H](C(=O)NC3CCCCC3)OC[C@H]2C)n1` [GSK2375584] the “%Inh” value was 28%.
`Cn1cncc1-c1cc2c(Nc3ccc(OCc4ccccc4)cc3)ncnc2cn1` [GW281179] was tested, and the “%Inh” value was 25%.
For `Fc1ccc(-c2nc[nH]c2-c2ccncc2)cc1` [SB-217360], the “%Inh” value was 9%.
With `COc1cccc(C2=C(Nc3cc(Cl)c(O)c(Cl)c3)C(=O)NC2=O)c1` [SB-390767] the “%Inh” value was 16%.
